# Assay outcomes from PubChem BioAssay.
# NS1 inh: inhibitors of influenza NS1 protein function. AID 2326. 270,000 tested, 0.4% active. Potency, µM (highest dose often 46.1 µM), without a hit: top-dose activity, positive = more growth; calls by dose curve; further: potency means the concentration at half of the fitted maximal effect; actives are rising curves; nearly all actives have a fitted effect of over 50% in size
#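 Compounds were scored for reversing the slow growth caused by influenza A NS1 in S. cerevisiae, measured by optical density at 600 nm. Assay medium contained 2% galactose at pH 6.0; NS1-free yeast of the same strain were the positive control.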
# Shiga toxin inh: Shiga toxin inhibition; Vero cells, Shiga toxin protein synthesis inhibition reporter; inhibition, % at 38.7 µM; 290,000 tested, 9.2% active; in the data active means inhibition mostly above about 28%, no sharp cut-off; inactive means mostly below about 43%; further: 0% is about no effect
# Pf growth 96h: P. falciparum growth inhibition at 96 hours; AID 504834; 320,000 tested, 6.9% active; P. falciparum luciferase reporter growth, 96 h; Potency, µM (highest dose often 28.7 µM), for inactives: top-dose activity change, negative = inhibition, most hits filed as inhibitors; further: potency means the concentration at half of the fitted maximal effect; on the % scale 0 is the no-effect control and ±100 the full control effect
#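 Two parasite generations (96 h, 37 C, 5% CO2) of compound exposure in infected erythrocytes (0.05% parasitemia, 2% hematocrit). Luciferase-reporter P. falciparum; decreased luminescence indicates inhibited growth, aimed at apicoplast-acting delayed death.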
# Giardia FBPA inh: inhibitors of Giardia lamblia fructose-1,6-bisphosphate aldolase; AID 2451; A8B2U2; Potency, µM (top dose mostly 59.6 µM), without a hit: top-dose activity, negative = inhibition, most hits filed as inhibitors; purified Giardia FBPA; 290,000 tested, 0.71% active; further: potency means the concentration at half of the fitted maximal effect; on the % scale 0 is the no-effect control and ±100 the full control effect; nearly all actives have a fitted effect of over 55% in size
# Target sequence (A8B2U2 whole entry, looked up): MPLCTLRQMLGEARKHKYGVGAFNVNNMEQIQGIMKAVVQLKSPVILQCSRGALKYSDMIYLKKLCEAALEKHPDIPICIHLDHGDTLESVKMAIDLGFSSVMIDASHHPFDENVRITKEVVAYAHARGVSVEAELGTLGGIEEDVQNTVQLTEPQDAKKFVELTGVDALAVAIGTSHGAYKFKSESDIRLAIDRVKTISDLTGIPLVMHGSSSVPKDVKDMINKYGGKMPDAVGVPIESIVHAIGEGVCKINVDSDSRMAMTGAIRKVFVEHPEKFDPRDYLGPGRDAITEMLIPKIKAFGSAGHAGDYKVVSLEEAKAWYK
#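 Giardia FBPA (40 nM reagent) was preincubated 10 min at RT with compound (up to 57.5 uM final), then substrate plus GAPDH/TPI/NAD/arsenate coupling system with diaphorase/resazurin was added; resorufin fluorescence (525/598 nm) was read after 20 min.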
# Pf growth 48h: inhibits P. falciparum growth in the first generation, 48 h; P. falciparum luciferase growth in erythrocytes, 48 h; Potency, µM (doses to about 28.7 µM), for inactives: at the top dose activity change, negative = inhibition, most hits filed as inhibitors; 310,000 tested, 5.9% active; further: potency means the concentration at half of the fitted maximal effect; on the % scale 0 is the no-effect control and ±100 the full control effect
#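 Read-out is firefly luciferase luminescence from an integrated reporter in P. falciparum, so falling signal marks reduced parasite growth. Infected erythrocytes were at 2% hematocrit and 0.1% parasitemia (final) in Albumax-supplemented RPMI 1640.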
# Cycloheximide cs: counter-screen hit for Shiga toxin inhibitors, cycloheximide; cell reporter, cycloheximide protein synthesis inhibition counterscreen; 300,000 tested, 12% active; max response, %; AID 2314; in the data active means max response mostly above about 13%, no sharp cut-off; inactive means mostly below about 14%; further: read at 38.3 µM for the half of the compounds with a filed dose; 0% is about no effect
# Starred values were filed as active, the others as inactive; i = inactive; ? = inconclusive; . = no result given; + = active, no number; [ ] = remark or other dose. A selection: hits, their analogues and other compounds. The true share with any hit is near 21%. Unless noted, the call rests on the fitted dose curve; in most records, active means well fitted curve in the direction sought with a large enough effect; inconclusive means small, poorly fitted or top-dose-only effect, or another doubt; inactive means no such curve, though single readings can be large; an effect the other way counts as inactive or inconclusive.
SMILES,NS1 inh,Shiga toxin inh,Pf growth 96h,Giardia FBPA inh,Pf growth 48h,Cycloheximide cs
CCCCCCN(C(=O)CCCCCN1C(=O)NC(c2ccc(-c3ccccc3)cc2)C(C(=O)OCc2ccccc2)=C1C)C(C(=O)NCCCC)C1CCCCC1 (configuration not stated),-5.0%,15.5,2.62µM*,7.5%,0.828µM*,-7.0
Cn1c(SCC(=O)Nc2ccccc2F)nnc1-c1cccs1,6.3%,43.4*,34.0%,-2.6%,-3.4%,26.0
CC(C)(C)n1nnnc1C(c1cccs1)N(Cc1cccnc1)Cc1ccccc1Cl (configuration not stated),-22.0%,6.3,110.3%,2.6%,2.94µM*,3.5
CCOc1ccccc1-c1nnc2n1N=C(c1cccc(OC)c1)CS2,.,-10.2,.,-15.6%,.,-5.9
CNCCc1ccc(O)c(O)c1,2.8%,.,.,-7.3%,.,.
C=CCC(COCc1ccccc1)NS(=O)(=O)c1ccccc1Br (configuration not stated),-6.4%,-11.1,?,-10.5%,13.1µM*,-0.9
COc1cc(COCC(O)CN2CCN(Cc3ccccc3)CC2)cc(OC)c1OC (configuration not stated),.,-15.9,-81.8%,-17.6%,-16.2%,-13.2
CCn1c2ccccc2c2cc(/C=N/NC(=O)c3ccccc3C)ccc21,-10.7%,-4.2,-5.2%,1.7%,?,5.2
CCCCc1ccc(NS(=O)(=O)c2cccc(C(=O)N3CCNC(=O)C3)c2)cc1,.,.,12.1%,.,?,.
c1ccc2sc(N3CCOCC3)nc2c1,0.2%,53.2,318.1%,5.0%,89.0%,44.2*
Cc1ccc(CSc2nc3ccncc3n2CC(=O)Nc2cc(C)cc(C)c2)cc1,?,14.0,?,7.6%,140.0%,7.8
Cc1cc(C(=O)NN=C(Cc2ccccc2)Cc2ccccc2)c(C)o1,15.5%,84.0*,-7.6%,6.5%,-26.5%,28.5*
COC(=O)c1ccc(NC(=O)c2cccc(NC(=O)c3ccccc3)c2)cc1,6.5%,51.8,8.28µM*,0.8%,-16.0%,-1.4
O=C(NCc1ccccc1)c1ccc2nc(N3CCOCC3)sc2c1,-5.1%,11.0,-1.0%,0.7%,10.9%,10.5
O=C(CSc1nc2[nH]ncc2c(=O)n1-c1ccccc1Cl)N1CCCC1,.,36.5,1.2%,-1.2%,20.4%,12.5
CCOc1cc(CNc2ccccc2)cc(Br)c1OCc1ccccc1F,0.7%,1.3,.,-5.5%,?,2.1
CC(CN1CCCC1)OC(=O)c1ccc(Cl)cc1 (configuration not stated),12.5%,-5.2,5.0%,?,3.8%,12.5
C=CCN(C(=O)CNC(=O)c1cccs1)C(C(=O)NC(C)(C)C)c1ccccc1 (configuration not stated),-10.4%,-12.3,?,2.2%,-9.8%,5.3
CCCNC(=O)OC[C@@H]1O[C@H](CCON=C(C)C)C=C[C@@H]1Oc1ccc(OC)cc1,.,.,.,-0.4%[12.9 µM],.,.
CCOC(=O)C(C(=O)OCC)c1c([N+](=O)[O-])c(=O)n2c3c(cccc13)CCC2,3.1%,-3.2,11.8%,8.4%,8.3%,-4.3
Cc1ccc(C(CNC(=O)c2ccco2)N2CCN(C)CC2)cc1 (configuration not stated),.,.,12.9%,.,24.8%,.
CCOC(=O)Cc1csc(NC(=O)c2cc3ccccc3o2)n1,.,53.6*,-25.7%,-1.2%,119.8%,23.2*
O=C(CSc1nnc(C2COc3ccccc3O2)o1)N1CCCCC1 (configuration not stated),-3.8%,32.1,?,0.2%,.,-1.8
Cc1cc2nc(Sc3c([N+](=O)[O-])nc(C)n3Cc3ccccc3)[nH]c2cc1C,-1.7%,-10.0,?,0.6%,10.4µM*,-1.8
O=C(NC(=S)NC1CCCCC1)c1ccccc1,-22.8%,99.5*,?,.,?,48.0*
SMILES,NS1 inh,Shiga toxin inh,Pf growth 96h,Giardia FBPA inh,Pf growth 48h,Cycloheximide cs
Cc1nnc(SC(=O)N2c3ccccc3Sc3ccccc32)s1,-9.3%,-12.2,.,-9.7%,10.4µM*,-2.5
O=C(CN1CCC(NC(=O)Nc2ccc(F)cc2)CC1)Nc1ccccc1[N+](=O)[O-],6.7%,-5.3,-26.2%,1.9%,?,1.5
Fc1ccc(-c2ncc3ccccn23)cc1,-0.3%,32.7,?,-10.4%,57.0%,32.6*
CCOC(=O)C1=C(CS(=O)(=O)c2ccc(C)cc2)NC(=O)NC1c1cc(OC)c(O)c(OC)c1 (configuration not stated),12.0%,-1.6,?,-10.4%,18.2%,-4.8
COc1ccc(-c2cc3nc4c(c(=O)n3[nH]2)CCC4)cc1,?,37.0,-5.8%,-8.8%,?,21.2*
O=C(c1ccc(S(=O)(=O)N2CCCCC2)cc1)N1CCc2ccccc2C1,-9.6%,-21.9,3.29µM*,2.5%,?,0.8
COc1ccc(/C=N/NC(=O)c2cccc(Br)c2)cc1CN1CCOCC1,-1.2%,17.8,19.8%,5.2%,-11.4%,18.9*
COc1cccc(-c2nc(=S)c3c(o2)CCCC3)c1,-2.5%,120.4*,-5.5%,?,i,42.2*
COc1ccc(NC(=O)c2ccc(OC(F)F)cc2)cc1Cl,-21.8%,+,230.4%,-20.7%,202.1%,47.4*
CC1CC2OC(=O)C3(C)CCCC(C)(C23)C1(O)CCc1ccoc1 (configuration not stated),1.0%,-5.3,0.0%,6.0%,0.3%,-2.4
Cc1ccc(S(=O)(=O)N(C)C)cc1NC(=S)N1CCN(Cc2ccc3c(c2)OCO3)CC1,.,-9.0,21.6%,-5.9%,18.2%,-1.4
C(=C\c1ccccn1)/c1ccncc1,?,77.8*,95.7%,-9.7%,53.6%,21.5*
Nc1nc(Nc2cccc3ccccc23)nc(C2CCCC2=O)n1 (configuration not stated),-2.0%,26.5,3.7%,7.6%,3.8%,-2.5
CCc1ccc(CCC(=O)Nc2ccc(Br)cc2)o1,-48.0%,.,?,7.7%,1.2%,3.3
CC(C)(C)c1ccc(OCC(O)CN(CCO)CC(O)Cn2ccc3ccccc32)cc1 (configuration not stated),-4.3%,-10.2,?,0.2%,11.7µM*,2.0
COc1cc(C(=O)NCc2ncccc2C)ccc1OC1CCN(C(C)=O)CC1,-2.2%,17.5,14.7µM*,.,19.7%,0.8
Cc1ccc(N(CC(=O)NC(C)(C)C)C(=O)CCC(=O)Nc2nccs2)c(C)c1,17.6%,-4.1,-14.2%,1.2%,-22.0%,-4.3
O=C(O)[C@@H]1[C@@H](C(=O)Nc2ccccc2)[C@@H]2C=C[C@@H]1O2,-0.7%,.,.,.,.,.
COc1cccc(NC(=O)CSC2=NN3CCCC(=O)N=C3S2)c1,0.6%,25.5,3.0%,-11.6%,-10.3%,-0.8
Nc1cc(N)nc(SCC(=O)Nc2ccccc2N2CCOCC2)n1,-4.2%,3.8,-6.8%,0.8%,-2.9%,-2.8
Cc1ccc(C(=O)N2CCN(c3ncccn3)CC2)c(C)c1,-6.0%,3.1,7.1%,24.0%,5.0%,-1.9
Oc1[nH]c(=S)sc1C=C1N=c2ccccc2=N1,1.3%,38.3*,43.3%,-9.1%,70.9%,25.2*
Cc1cccc(/C=C/c2ccccc2)n1,-4.1%,.,.,-7.5%,.,.
O=[N+]([O-])c1nn(-c2ccc(Cl)cc2)n(O)c1=NCc1ccccc1Cl,-2.1%,73.9*,43.7%,1.2%,0.0%,35.0*
CCCOc1cccc(OCCSc2nc(C)cc(=O)[nH]2)c1,-2.1%,31.2,.,4.7%,4.8%,46.0*
O=C(COC(=O)c1ccncc1)NCCCc1ccccc1,15.8%,14.6,8.9%,-11.3%,22.5%,-2.4
